Screening data as filed in PubChem BioAssay.
CYP2C19 inh: blockers of cytochrome P450 2C19 activity – biochemical, luminescence, ADME assay, primary screen; 96,000 compounds, 21% hits; CYP2C19 Supersomes, luciferin-H EGE luminescence, 30 min; P33261; inhibition, % at 5 µM; AID 778, 2007;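 active = CYP2C19 inhibition above a set limit at 5 µM in the primary screen, cut at about 50% in these data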;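 note: plate controls were negative control wells for no effect and 2.5 mM tranylcypromine positive control for full effect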
CYP2C9 inhib: blockers of cytochrome P450 2C9 activity – biochemical, luminescence, ADME assay, primary screen | 96,000 compounds, 20% hits | AID 777, 2007 | CYP2C9 Supersomes, luciferin-H conversion | P11712 | inhibition, % at 5 µM;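 active = blocking of liver enzyme CYP2C9 beyond about 50% at 5 µM, limit read from the data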
Target sequence (P11712 whole entry, looked up): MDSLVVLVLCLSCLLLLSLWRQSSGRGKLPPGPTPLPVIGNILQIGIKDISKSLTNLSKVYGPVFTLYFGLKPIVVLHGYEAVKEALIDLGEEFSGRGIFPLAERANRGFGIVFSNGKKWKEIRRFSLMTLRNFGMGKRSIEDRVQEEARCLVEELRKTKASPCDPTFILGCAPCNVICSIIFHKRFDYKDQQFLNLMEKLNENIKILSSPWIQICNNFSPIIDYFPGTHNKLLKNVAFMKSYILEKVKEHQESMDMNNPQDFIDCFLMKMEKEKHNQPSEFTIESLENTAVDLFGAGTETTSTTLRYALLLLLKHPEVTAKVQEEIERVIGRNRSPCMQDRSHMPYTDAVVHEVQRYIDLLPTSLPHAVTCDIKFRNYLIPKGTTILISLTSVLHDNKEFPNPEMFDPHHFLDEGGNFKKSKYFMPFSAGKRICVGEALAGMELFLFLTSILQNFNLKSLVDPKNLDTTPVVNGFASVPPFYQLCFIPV
PostGolgi yeast: phenotypic screen on post-Golgi transport, primary screen; post-Golgi transport phenotypic cell assay; inhibition, % at 10 µM; 98,000 compounds, 0.9% hits;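 note: yeast cells grown in 1536-well plates; yeast grown about 18 h at 30C before absorbance read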
CYP2C9 act: human CYP2C9 activators, primary screen, biochemical, luminescence; recombinant CYP2C9, luciferin-H conversion; hits give high values; factor 1 = untreated enzyme, 0 = blocked; Cytochrome P450 2C9 (Homo sapiens), P11712; activation factor at 5 µM; 96,000 compounds, 1.4% hits;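 active = activation factor of 2 or more for CYP2C9 at a 5 µM dose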;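 note: 0 = sulfaphenazole-blocked wells and 1 = vehicle-only wells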
PostGolgi ctrl: growth inhibition of yeast control strain, primary screen, counter-screen for post-Golgi transport modulator project; efflux-deficient yeast background strain, growth absorbance A615, 16 h; inhibition, % at 10 µM; 98,000 compounds, 5% hits
CYP2C19 act: human CYP2C19 activators, primary screen, biochemical, luminescence. recombinant CYP2C19, luciferin-H EGE luminescence; hits give high values; 0 = fully inhibited enzyme, 1 = untreated enzyme. 96,000 tested, under 10 active. activation factor at 5 µM. AID 1025, 2008;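 active = activation factor of at least 2 at 5 µM in the primary screen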;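 note: 0 = wells with 2.5 mM tranylcypromine and 1 = vehicle-only wells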
The depositor's hits bear a star. This is a sample that favours compounds with a hit; in the whole collection about 32% have one here. Cut-off read from the data, not from the text of the source, unless noted: active = inhibition above about 30%; inactive = the rest.

Results for CCCc1nc2ccccc2[nH]1 ?
CYP2C19 inh: 2; CYP2C9 inhib: -25; PostGolgi yeast: 0; CYP2C9 act: 1.2; PostGolgi ctrl: -2; CYP2C19 act: 1

How did COc1ccc(CCN(C(=O)c2ccc(F)cc2)C2=CC3CCC(C2)N3C)cc1OC (stereo not drawn) do in these assays?
CYP2C19 inh: 1; CYP2C9 inhib: 0; CYP2C9 act: 1; CYP2C19 act: 1

Results for CC(C)NC(=O)CN(CCc1ccccc1)S(C)(=O)=O ?
CYP2C19 inh: 82*; CYP2C9 inhib: 11; PostGolgi yeast: -1; CYP2C9 act: 0.9; PostGolgi ctrl: 21; CYP2C19 act: 0.2

How did CCN(CC)C(=O)C1CC(=O)N(c2ccc(F)c(Cl)c2)C1 (stereo not drawn) do in these assays?
CYP2C19 inh: -2; CYP2C9 inhib: -11; PostGolgi yeast: 6; CYP2C9 act: 1.1; PostGolgi ctrl: -1; CYP2C19 act: 1

Results for COC(=O)CC1SCCNC1=O (stereo not drawn) ?
CYP2C19 inh: -18; CYP2C9 inhib: -18; PostGolgi yeast: -12; CYP2C9 act: 1.2; PostGolgi ctrl: -5; CYP2C19 act: 1.2

How did CCOC(=O)Cn1c(=O)n(Cc2ccco2)c(=O)c2ccc(C(=O)NC3CCCC3)cc21 do in these assays?
CYP2C19 inh: 39; CYP2C9 inhib: 48; PostGolgi yeast: 0; CYP2C9 act: 0.5; PostGolgi ctrl: 4; CYP2C19 act: 0.6

Results for Cc1ccc(NC(=O)c2ccc(CSc3ccccn3)cc2)cc1 ?
CYP2C19 inh: 21; CYP2C9 inhib: -15; PostGolgi yeast: -4; CYP2C9 act: 1.1; PostGolgi ctrl: 4; CYP2C19 act: 0.8

What do the screens show for `COCCn1nnnc1C(c1cccs1)N1CCN(c2cccc(C(F)(F)F)c2)CC1` (stereo not drawn)?
CYP2C19 inh: 36; CYP2C9 inhib: 28; PostGolgi yeast: 4; CYP2C9 act: 0.7; PostGolgi ctrl: 25; CYP2C19 act: 0.6

How did O=C(Nc1nc2cc(Cl)ccc2s1)C1CCCN(S(=O)(=O)c2cccc3cccnc23)C1 (stereo not drawn) do in these assays?
CYP2C19 inh: 7; CYP2C9 inhib: -106; PostGolgi yeast: 2; CYP2C9 act: 2.1*; PostGolgi ctrl: 36*; CYP2C19 act: 0.9

What do the screens show for `CC(C)Oc1ccccc1C1CC(=O)Nc2c1c(=O)n(C)c(=O)n2C` (stereo not drawn)?
CYP2C19 inh: -11; CYP2C9 inhib: -8; PostGolgi yeast: -9; CYP2C9 act: 1.1; PostGolgi ctrl: 10; CYP2C19 act: 1.1

What do the screens show for `COc1ccc(C2C=C(c3ccccc3)Nc3nc(CCCO)nn32)cc1` (stereo not drawn)?
CYP2C19 inh: 28; CYP2C9 inhib: 67*; PostGolgi yeast: -1; CYP2C9 act: 0.3; PostGolgi ctrl: 5; CYP2C19 act: 0.7

How did O=C1c2ccccc2C(O)N1Cc1ccc2c(c1)OCO2 (stereo not drawn) do in these assays?
CYP2C19 inh: 83*; CYP2C9 inhib: 3; PostGolgi yeast: -1; CYP2C9 act: 1; PostGolgi ctrl: 3; CYP2C19 act: 0.2

How did CCOC(=O)N1CCC(NC(=O)c2sc(-n3cccc3)nc2C)CC1 do in these assays?
CYP2C19 inh: 0; CYP2C9 inhib: -69; PostGolgi yeast: -2; CYP2C9 act: 1.7; PostGolgi ctrl: -9; CYP2C19 act: 1

What do the screens show for `c1ccc(-c2csc3nnc(SCc4ccc5c(c4)OCO5)n23)cc1`?
CYP2C19 inh: 92*; CYP2C9 inhib: 92*; PostGolgi yeast: -3; CYP2C9 act: 0.1; PostGolgi ctrl: 33*; CYP2C19 act: 0.1

What do the screens show for `O=C(CSc1nc2c(sc3ccccc32)c(=O)n1CCO)NCc1ccco1`?
CYP2C19 inh: 23; CYP2C9 inhib: 43; PostGolgi yeast: 0; CYP2C9 act: 0.6; PostGolgi ctrl: 13; CYP2C19 act: 0.8

Results for CC1CN(S(=O)(=O)c2ccc(NC(=O)CCCN3C(=O)c4ccccc4C3=O)cc2)CC(C)O1 (stereo not drawn) ?
CYP2C19 inh: 28; CYP2C9 inhib: 50*; PostGolgi yeast: -4; CYP2C9 act: 0.5; PostGolgi ctrl: 4; CYP2C19 act: 0.7

What do the screens show for `CCOC(=O)CSc1nc(C2CC2)nc2ccccc12`?
CYP2C19 inh: 12; CYP2C9 inhib: 23; PostGolgi yeast: 4; CYP2C9 act: 0.8; PostGolgi ctrl: 39*; CYP2C19 act: 0.9

What do the screens show for `CC(=O)OCC1OC(Sc2cccc3cccnc23)C(OC(C)=O)C(OC(C)=O)C1OC(C)=O` (stereo not drawn)?
CYP2C19 inh: -1; CYP2C9 inhib: 5; PostGolgi yeast: -3; CYP2C9 act: 1; PostGolgi ctrl: 6; CYP2C19 act: 1

What do the screens show for `CC1(Cc2ccc3c(c2)OCO3)NC(=O)NC1=O` (stereo not drawn)?
CYP2C19 inh: -4; CYP2C9 inhib: -24; PostGolgi yeast: 1; CYP2C9 act: 1.2; PostGolgi ctrl: -3; CYP2C19 act: 1

What do the screens show for `Cn1c(Oc2ccc3c(c2)OCO3)nc2c1c(=O)n(Cc1ccccc1)c(=O)n2C`?
CYP2C19 inh: 9; CYP2C9 inhib: -4; PostGolgi yeast: 5; CYP2C9 act: 1; PostGolgi ctrl: 31*; CYP2C19 act: 0.9

How did O=C(C1CC(c2ccc(F)cc2)=NO1)N1CCc2ccccc2C1 (stereo not drawn) do in these assays?
CYP2C19 inh: 63*; CYP2C9 inhib: 16; PostGolgi yeast: 9; CYP2C9 act: 0.8; PostGolgi ctrl: 13; CYP2C19 act: 0.4

Results for CCOc1ccc(N/C=C/C(=O)c2ccc3ccccc3c2)c([N+](=O)[O-])c1 ?
CYP2C19 inh: 4; CYP2C9 inhib: -108; PostGolgi yeast: 0; CYP2C9 act: 2.1*; PostGolgi ctrl: 0; CYP2C19 act: 1

Results for CCc1ccc(-c2cc(C(=O)N3N=C(C(F)F)CC3(O)C(F)F)c3ccccc3n2)cc1 (stereo not drawn) ?
CYP2C19 inh: 22; CYP2C9 inhib: 78*; PostGolgi yeast: 2; CYP2C9 act: 0.2; PostGolgi ctrl: 37*; CYP2C19 act: 0.8

Results for Nc1nc(-c2ccc3ccccc3c2)c(C2(O)C(=O)Nc3c(Br)cc(F)cc32)s1 (stereo not drawn) ?
CYP2C19 inh: 92*; CYP2C9 inhib: -12; PostGolgi yeast: -2; CYP2C9 act: 1.1; PostGolgi ctrl: 12; CYP2C19 act: 0.1

What do the screens show for `CCOC(=O)c1[nH]c(C)c(C(=O)C(C)C)c1C`?
CYP2C19 inh: 51*; CYP2C9 inhib: 14; PostGolgi yeast: -4; CYP2C9 act: 0.9; PostGolgi ctrl: 2; CYP2C19 act: 0.5

How did COc1ccc(Cl)cc1NC(=O)CSc1nnc(Cc2cccn2C)n1-c1ccc(F)cc1 do in these assays?
CYP2C19 inh: 27; CYP2C9 inhib: 11; PostGolgi yeast: 4; CYP2C9 act: 0.9; PostGolgi ctrl: 32*; CYP2C19 act: 0.7

What do the screens show for `Cc1ccc(SCC(=O)NC(=O)NCc2ccco2)cc1C`?
CYP2C19 inh: 28; CYP2C9 inhib: 46; PostGolgi yeast: 5; CYP2C9 act: 0.5; PostGolgi ctrl: 12; CYP2C19 act: 0.7
